Source: PubChem BioAssay
Pf growth 96h: P. falciparum growth inhibition at 96 hours; Potency, µM (top dose mostly 28.7 µM), inactives show at the top dose activity change, negative = inhibition, most hits filed as inhibitors; P. falciparum luciferase reporter growth, 96 h; 6.9% of 320,000 active; note: potency is the fitted concentration of half-maximal effect; % is set by controls: 0 for no effect and ±100 for the full control effect
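P. falciparum expressing integrated firefly luciferase grown in erythrocytes (2% hematocrit, 0.05% parasitemia final) with compounds for 96 hours at 37 C, 5% CO2. Growth inhibition read as loss of luminescence after adding luciferase detection reagent.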
Pf growth 48h: inhibits P. falciparum growth in the first generation, 48 h; P. falciparum luciferase growth in erythrocytes, 48 h; Potency, µM (highest dose often 28.7 µM), for the others: at the top dose activity change, negative = inhibition, hits mostly inhibitors; 5.9% of 310,000 active; AID 504832; note: potency is the fitted concentration of half-maximal effect; % is set by controls: 0 for no effect and ±100 for the full control effect
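Read-out is firefly luciferase luminescence from an integrated reporter in P. falciparum, so falling signal marks reduced parasite growth. Infected erythrocytes were at 2% hematocrit and 0.1% parasitemia (final) in Albumax-supplemented RPMI 1640.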
Sm TGR inh: S. mansoni TGR enzyme inhibition | purified TGR, DTNB reduction, TNB absorbance 405 nm | Potency, µM (highest dose often 114 µM), for the others: top-dose activity change, negative = inhibition, actives largely listed as inhibitors | 3% of 360,000 active | AID 485364; note: potency is the fitted concentration of half-maximal effect; % is set by controls: 0 for no effect and ±100 for the full control effect; nearly all actives have a fitted effect of over 60% in size
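TGR 20 nM + NADPH 100 uM (dispensed conc.), cpd preinc 15 min RT; start with NADPH (500 uM addition) then DTNB (15 mM addition). Kinetic TNB absorbance, 405 nm filter. Four-parameter Hill fit across titration.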
NS1 inh: influenza NS1 inhibition | 0.4% of 270,000 active | Potency, µM (series often up to 46.1 µM), for the others: top-dose activity, positive = more growth; calls by dose curve; note: potency is the fitted concentration of half-maximal effect; actives are rising curves; nearly all actives have a fitted effect of over 50% in size
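In this qHTS, NS1 from influenza A is expressed in budding yeast, where it slows growth. Cells are switched from glucose to 2% galactose medium (pH 6.0, -URA), treated with compound, and growth recovery is read at OD600.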
Shiga inhibitor: blocks Shiga toxin action in Vero cells. Vero cells, Shiga toxin protein synthesis inhibition reporter. 9.2% of 290,000 active. inhibition, % at 38.7 µM; in the data active = inhibition mostly above about 28%, no sharp cut-off; inactive = mostly below about 43%; note: 0% is about no effect
Cycloheximide cs: counter-screen hit for Shiga toxin inhibitors, cycloheximide. cell reporter, cycloheximide protein synthesis inhibition counterscreen. max response, %. 12% of 300,000 active; in the data active = max response mostly above about 13%, no sharp cut-off; inactive = mostly below about 14%; note: read at 38.3 µM for the half of the compounds with a filed dose; 0% is about no effect
Active calls of the source: *; ? = inconclusive; . = no result given; + = active, no number; [ ] = dose if it differs, or a comment. A selection: hits, their analogues and other compounds. The true share with any hit is near 21%. Unless noted, calls come from the whole dose curve; as a rule, active = well fitted curve in the direction sought with a large enough effect; inconclusive = small, poorly fitted or top-dose-only effect, or another doubt; inactive = no such curve, though single readings can be large; an effect the other way counts as inactive or inconclusive.

SMILES	Pf growth 96h	Pf growth 48h	Sm TGR inh	NS1 inh	Shiga inhibitor	Cycloheximide cs
COCCCNC(=O)CSC1=Nc2ccccc2C2=NC(Cc3c[nH]c4ccccc34)C(=O)N12 (configuration not stated)	5.2µM*	5%	15%	3%	2	7
CS(=O)(=O)N(CC(=O)N1CCCCC1)Cc1ccccc1	65%	?	-2%	7%	2	-2
Cc1ccc2nc(N(CCCN(C)C)C(=O)c3cc4ccccc4oc3=O)sc2c1	10µM*	?	-7%	5%	21	18
Cc1nc(-c2ccc(C(=O)Nc3cccc(Br)c3)cc2)cs1	-9%	63%	2%	-9%	56*	33*
O=C(CCCN1C(=O)/C(=C/c2ccc(F)cc2)SC1=S)NC1CCS(=O)(=O)C1 (configuration not stated)	10µM*	9.3µM*	3%	6%	-4	13
CC(Cc1ccccc1)[n+]1cc(/N=C(\N)[O-])on1 (configuration not stated)	23%	-15%	17%	4%	-14	0
Cc1ccccc1NC(=O)c1c(C)oc2ccc(O)c(CN3CCN(C)CC3)c12	.	.	10%	.	.	.
Cc1noc(C)c1-c1ccc2ncnc(NCc3cccc(Cl)c3)c2c1	.	.	.	.	9	7
CCC(C)N1C(=O)c2ccccc2C1C(=O)NC1CCCCCC1 (configuration not stated)	?	0%	8%	-2%	-13	-2
CC1=CC(C)(C)N2C(=O)C3(C(C#N)=C(N)Oc4cc(O)ccc43)c3c(C)c(C)cc1c32 (configuration not stated)	?	.	-4%	21%	-6	-5
COCCCNC(=S)NNC(=O)c1ccc(C(C)(C)C)cc1	-19%	4%	1%	-1%	-19	3
O=[N+]([O-])c1ccc(S(=O)(=O)N2CCN(c3ccnc4cc(Cl)ccc34)CC2)cc1	2.6µM*	5.2µM*	4%	0%	-3	-1
COc1ccc(C)cc1NC(=O)C(Sc1nnc(Nc2cc(C)ccc2OC)s1)c1ccccc1 (configuration not stated)	10µM*	0%	11%	?	15	-2
CCOC(=O)c1[nH]c(C)c(C(=O)Nc2ccc(F)cc2)c1C	-28%	.	-25%	4%	7	-1
O=C(NNc1cccc(Cl)n1)Nc1cccc(Cl)c1	13µM*	.	-23%	4%	-15	-7
CCC(=O)N(Cc1cc(=O)[nH]c2ccccc12)c1ccccc1OC	5%	11%	3%	2%	-6	4
CCOC(=O)c1c(NC(=O)COC(=O)c2cc(OC)c(OC)cc2[N+](=O)[O-])sc(C)c1CC	-1%	-21%	-1%	-5%	-6	1
Cc1ccc2nc(N(CCCN(C)C)C(=O)c3ccc4ncsc4c3)sc2c1	-30%	-6%	1%	-10%	89*	41*
O=S(=O)(Nc1cccc2cccnc12)c1ccc2ccccc2c1	.	.	.	.	-8	15
C/C(Cn1cnc([N+](=O)[O-])n1)=N\NC(=O)c1ccc(F)cc1	?	-24%	-2%	5%	41*	25*
COc1ccc2[nH]c(N=Nc3ccccc3C)c(O)c2c1	-29%	83%	-3%	3%	+	16
COc1cc(/C=N/NC(=S)Nc2cccc(C(=O)O)c2)ccc1O	47%	116%	-7%	2%	24	12*
Cc1ccc(N2C(=O)CC(Sc3nc(C)cc(C)n3)C2=O)cc1 (configuration not stated)	?	-7%	-46%	16%	-5	-2
CC(C)(C)OC(=O)NCc1ccc(NC(=O)c2nc[nH]c2C(=O)N[C@@H](Cc2ccccc2)C(=O)OC(C)(C)C)cc1	8.3µM*	2.3µM*	12%	?	-4	3
Cc1ccccc1NC(=S)NC(C)C(c1cccs1)N1CCOCC1 (configuration not stated)	?	?	-10%	2%	6	-1
SMILES	Pf growth 96h	Pf growth 48h	Sm TGR inh	NS1 inh	Shiga inhibitor	Cycloheximide cs
CCN1CCc2nc3ccccc3c(C(=O)Nc3ccc(C#N)cc3)c2C1	2.6µM*	?	-11%	.	14	6
Cn1c(SCc2ccccn2)nnc1-c1ccccc1	-9%	13%	8%	8%	103*	36*
COc1ccccc1/C=C/c1nc(C#N)c(N(C)C)o1	?	80%	?	0%	87*	33*
O=C(COC(=O)c1cccs1)Nc1nc(-c2ccccc2)cs1	45%	26%	?	5%	22	1
CCOc1ccc(N(CC(=O)NCc2ccccc2)S(C)(=O)=O)cc1	43%	49%	3%	2%	68*	26*
O=c1ccnc(NCCc2ccccc2)[nH]1	.	22%	3%	9%	48	29*
CCOC(=O)c1cn(CC(=O)Nc2ccc(OC)cc2OC)nn1	-22%	11%	2%	.	-14	-4
CCn1c(C)nc2cc(C(=O)NNC(=S)NC(=O)c3ccccc3)ccc21	-1%	4%	5%	1%	18	12
CN(C)CCOC(=O)NC12CC3CC(CC(C3)C1)C2	-2%	0%	4%	2%	-7	-2
Cn1c(-c2ccc(C=O)s2)nc2ccccc21	?	.	2%	-164%	71	23*
CCCCOc1cccc(C2c3c(oc4ccccc4c3=O)C(=O)N2c2ccccn2)c1 (configuration not stated)	.	.	-8%	.	.	.
Cc1cc(C)c(S(=O)(=O)Nc2cc(SCC(=O)O)c(O)c3ccccc23)cc1C	2.6µM*	10µM*	8.9µM*	-34%	31	6
Cc1cccc(C)c1Nc1nnc(SCc2nc3ccccc3s2)s1	0%	110%	-10%	14%	69	50*
N#Cc1ccc(S(=O)(=O)N2CCN(c3ncccn3)CC2)cc1	?	?	0%	0%	-3	0
Cc1cccc(C)c1NC(=S)N/N=C/c1ccc(OCCC(C)C)cc1	3.3µM*	.	-1%	5%	-10	10
CC1C(=O)N(Cc2ccc([N+](=O)[O-])cc2)c2ccccc2N1C(=O)c1c(F)cccc1F (configuration not stated)	?	9.3µM*	5%	2%	-7	-3
CN(Cc1ccccn1)Cc1nc(Cc2ccccc2Cl)no1	11%	7%	-9%[57.1 µM]	-2%	-9	-2
